# Assay results published in PMC4552634, “A New Set of Chemical Starting Points with Plasmodium falciparum Transmission-Blocking Potential for Antimalarial Drug Discovery” (PLoS ONE, 2015).
# Where two headings read alike, the source gives them in different places. In all, about 13,000 compounds went through this assay and about 3,200 (25%) showed an effect of 50% or more. The list shows a part of the results.
# Test system: P. falciparum stage V gametocytes
# Parameters: BacTiter-Glo ATP luminescence viability of purified stage V gametocytes in 384-well plates, per cent inhibition versus DMSO
# Conditions: 48 h, 5 µM, inhibitor
Structure (SMILES),% Inhibition,% Inhibition (% Inhibition)
CCCCN(C)CC#Cc1ccc(-c2ccc3[nH]c(C)c(Br)c(=O)c3c2)cn1 [TCMDC-136285],11.41%,
O=C(/C=C/c1ccc(Cl)cc1)NCCCCCN1CCCC(C(=O)Nc2ccc(Cl)cc2)C1 (centres unmarked) [TCMDC-136117],4.842%,
CCCOc1ccccc1C(=O)Nc1nonc1-c1ccc(OCC)c(OCC)c1 [TCMDC-124767],53.72%,
COc1ccc(CNC(=O)c2cc3c(=O)n4ccccc4nc3n(CCc3ccccc3)c2=N)cc1 [TCMDC-124474],-41.5%,
Cc1cc(=O)c(-c2ccc(OCCSc3ccc(C(F)(F)F)cn3)cc2)c(C)[nH]1 [TCMDC-135289],67.89%,
COc1cc2nc(-c3ccc(Br)cc3)cc(N)c2cc1OC [TCMDC-138933],106.9%,
O=C(N[C@@H](CC1CCCCC1)C(=O)NCc1cccc2ccccc12)c1ccc(O)c(-c2ccc(Cl)c(Cl)c2)c1 [TCMDC-140879],41.81%,
O=C(Nc1cccc(CN2CCCN(Cc3ccc(F)cc3)CC2)c1)c1cc2ccccc2s1 [TCMDC-141876],71.77%,
Cc1cc(C(F)(F)F)n2nc(C(=O)N(C)Cc3cncn3Cc3ccc(F)cc3)cc2n1 [TCMDC-132466],29.43%,
Cc1ccc(CNC(=O)[C@H](Cc2ccccc2)Nc2cc(C)nc(Nc3ccccc3)n2)cc1 [TCMDC-134858],7.065%,
O=S(=O)(c1ccccc1OC(F)(F)F)C1CC2CCC(C1)N2S(=O)(=O)c1cccc(C(F)(F)F)c1 (centres unmarked) [TCMDC-134266],7.024%,
Cc1[nH]c(C)c(-c2ccc(-c3ccc(OCC(F)(F)F)cc3)nc2)c(=O)c1Cl [TCMDC-132306],43.23%,
COc1ccc(C2CC(=O)C3=C(C2)NC(C)=C(C(=O)OC2CCCC2)C3c2ccc(O)cc2)cc1OC (centres unmarked) [TCMDC-125626],11.61%,
CCc1c(CCNCCCCCCNCCc2ccc(OC)c(OC)c2C)ccc(OC)c1OC [TCMDC-132051],107.2%,
CC1CN(c2ncc(-c3ccc(CNC4Cc5ccccc5C4)cc3)cn2)CC(C)N1 (centres unmarked) [TCMDC-133769],77.63%,
COc1ccc2ncc(Cl)c(CCN3C[C@H](CNCc4ccc5c(n4)NC(=O)CS5)[C@H](O)C3)c2n1 [TCMDC-136241],10.16%,
COc1cc2c(cc1N1CC(C)NC(C)C1)N(C(=O)c1ccc(-c3ccc(-c4ncc[nH]4)cc3C)cc1)CC2 (centres unmarked) [TCMDC-141160],13.02%,
CN(C)c1ccc(CN2CCC(CNC(=O)c3cc(-c4cccc(C(F)(F)F)c4)cs3)C2)cc1 (centres unmarked) [TCMDC-134452],29.06%,
CCCN(CCC)S(=O)(=O)c1ccc(C(=O)Nc2nc3ccc(-c4cc(=O)[nH]c(Nc5ccccc5Cl)n4)cc3[nH]2)cc1 [TCMDC-135852],-12.1%,
CN(C)c1ccc(NC(=O)Nc2ccnc3ccccc23)cc1Br [TCMDC-139316],-21.1%,
CCCCCN1CCC(NS(=O)(=O)c2cccc(C(=O)Nc3cccc(C(F)(F)F)c3)c2)C1 (centres unmarked) [TCMDC-132488],-38%,
O=C(Nc1cccc(-c2ccc(CN3CCCC3)cc2)c1)c1cccc(F)c1 [TCMDC-132647],5.119%,

Structure (SMILES),% Inhibition,% Inhibition (% Inhibition)
COc1ccc2cc(-c3nc(-c4c(Cl)cccc4Cl)[nH]c3-c3ccnc(NCCCN4CCN(C)CC4)c3)ccc2c1 [TCMDC-141250],55.44%,
O=S(=O)(c1csc2ccccc12)N(CCC(O)(C(F)(F)F)C(F)(F)F)Cc1cccc(O)c1 [TCMDC-133478],82.79%,
COc1ccc(N(c2nc(-c3cc(Cl)ccc3Cl)cs2)C2CCNC2)cc1 (stereo not drawn) [TCMDC-136655],0.8137%,
FC(F)(F)c1ccc2[nH]c(-c3ccc(-c4cccc(CNCc5cnn(-c6ccccc6)n5)c4)cc3)nc2c1.O=C(O)C(F)(F)F [TCMDC-132971],-20.04%,
Cc1ccc(Nc2nc3cc(N(C)c4ccnc(Nc5cccc(CCS(C)(=O)=O)c5)n4)ccc3n2C)cc1 [TCMDC-138853],-59.51%,
CC1(C)CNCc2cc(NC(=O)/C=C/c3ccc(Cl)cc3)ccc21 [TCMDC-141909],92.59%,
OC1CCCN(Cc2ccc(-c3cccc(-c4nc5ccccc5[nH]4)c3)cc2)C1 (centres unmarked) [TCMDC-133836],-1.76%,
COc1ccc(-c2ccc(NC(=O)c3cccc(C#N)c3)cc2)cc1CN1CCN(C)CC1 [TCMDC-132532],1.481%,
CN1CCCC(CN2CCN(Cc3ccc(-c4ccc(-c5nc6ccccc6[nH]5)s4)cc3)CC2)C1 (centres unmarked) [TCMDC-133889],85.26%,
O=C(/C=C/c1ccc(Cl)cc1)NCCCCCN1CCCC(C(=O)Nc2ccc(F)c(Cl)c2)C1 (centres unmarked) [TCMDC-136113],4.941%,
CC1(C)N=C(N)N=C(N)N1c1cc(Cl)c(Cl)c(Cl)c1 [TCMDC-137508],-8.001%,
CN(C)CCCn1cncc1-c1ccc2ncnc(Nc3ccc(OCc4ccccc4)cc3)c2c1 [TCMDC-138088],1.652%,
O=C(Nc1ccc(-c2ccccc2)s1)N[C@H]1CCN(Cc2ccc(OCCCN3CCCCC3)cc2)C1 [TCMDC-141789],86.03%,
CCCCCCCc1ccc(-c2c(C)[nH]c(C)c(Cl)c2=O)cn1 [TCMDC-135816],34.89%,
Cc1nnc2c(NC(=O)NC3CCCC3)cc3cc(-c4ccc(CN(C)C)cc4)ccc3n12 [TCMDC-136487],88.82%,
CC(C)C1C(=O)N(S(C)(=O)=O)C2CCN(C(=O)c3ccc(CN4CCCCC4)c([N+](=O)[O-])c3)C12 (centres unmarked) [TCMDC-138195],96.13%,
CCCN1CCC(NCc2cn(C)nc2-c2ccc(Oc3ccccc3)cc2)CC1 [TCMDC-124676],46.58%,
CCC1CN2CCc3c([nH]c4ccccc34)[C@@H]2C[C@@H]1CC1NCCc2cc(OC)c(OC)cc21 (some centres unmarked) [TCMDC-142008],,-47.66%
Clc1ccc(CNc2ccnc(NCc3ccc4c(c3)OCCCO4)n2)c(Cl)c1 [TCMDC-135116],30.31%,
CN1CCN(CC(=O)Nc2ccc(-c3ccc(-c4nc5ccccc5[nH]4)s3)cc2)CC1 [TCMDC-136971],-13.63%,
O=C(/C=C/c1ccc(Cl)c(Cl)c1)NCCCCCN1CCCN(C(=O)Nc2cc(Cl)cc(Cl)c2)CC1 [TCMDC-135760],-3.132%,
O=C(NCc1ccc(C(=O)NCc2cccc3ccccc23)cc1)c1ccc(O)c(-c2ccc(Cl)c(Cl)c2)c1 [TCMDC-140878],23.84%,

Structure (SMILES),% Inhibition,% Inhibition (% Inhibition)
CNC(=O)COC(=O)c1c2c(nc3ccccc13)C(=Cc1ccc3c(c1)OCO3)CCC2 [TCMDC-123900],4.246%,
CN(C)c1cc(NC(=O)Nc2ccc(SC(F)(F)F)cc2)c2ccccc2n1 [TCMDC-123994],86%,
Cc1cc(Nc2cccc(C(F)(F)F)c2)nc(NCc2ccccc2)n1 [TCMDC-125566],3.225%,
Cc1cccc2[nH]c(-c3cccc(-c4cccc(NC(=O)c5cnc[nH]5)c4)c3)nc12 [TCMDC-136936],-12.17%,
CC(C)N1CCC(NCc2ccc(-c3ccc(Cl)cc3)cc2)CC1 [TCMDC-141359],35.52%,
CCOC(=O)CNCC(=O)c1ccc(OCc2ccccc2)cc1 [TCMDC-131777],33.46%,
O=C(N[C@@H](CC1CCCCC1)C(=O)NCCN1CCOCC1)c1ccc(O)c(-c2ccc(Cl)c(Cl)c2)c1 [TCMDC-140854],37.92%,
C=CCOc1ccc(CNC2CCN(Cc3ccccc3)CC2)cc1Br [TCMDC-125268],13.93%,
CO/C(=C\C=C\c1cc2cc(Cl)c(Cl)cc2[nH]1)C(=O)NCCCN1CCC(c2ccccc2)CC1 [TCMDC-139272],8.329%,
Cc1occc1C(=O)Nc1nc(-c2ccccn2)nc2ccsc12 [TCMDC-135244],130.5%,
Cc1cccc2nc(-c3ccc(-c4cccc(NC(=O)Nc5ccc(Cl)c(Cl)c5)c4)s3)[nH]c12 [TCMDC-133272],-3.418%,
COc1ccc(Nc2nccc(N3CCC(NC(=O)c4cccc(NC(C)=O)c4)C3)n2)cc1 (stereo not drawn) [TCMDC-133611],-20.16%,
O=C(NCc1cccc(C(F)(F)F)c1)c1ccc(-c2nc3cc(F)c(F)cc3[nH]2)cc1 [TCMDC-140461],13.57%,
O=C(NCc1ccccc1)c1ncn(CCCN2CCC(N3CCCC3)CC2)c1-c1ccc(Cl)c(Cl)c1 [TCMDC-135228],91.41%,
O=C(Nc1ccccc1N1CCOCC1)c1ncoc1-c1ccccc1C(F)(F)F [TCMDC-123538],-21.73%,
Cc1cccc2nc(-c3ccc(-c4cccc(CNCc5cccc(N)c5)c4)s3)[nH]c12.O=C(O)C(F)(F)F [TCMDC-132936],-17.71%,
c1cncc(-c2cccc(CNc3nccc(Nc4ccc(OCCN5CCOCC5)cc4)n3)c2)c1 [TCMDC-134667],2.743%,
CO/C(=C\C=C\c1cc2cc(Cl)c(Cl)cc2[nH]1)C(=O)Nc1ccc(NCCN(C)C)nc1 [TCMDC-139073],-22.07%,
CC(C)CC(C)NC(=O)C1Cc2c([nH]c3cc(Cl)ccc23)C2(CCN(CCc3ccccc3)CC2)N1 (centres unmarked) [TCMDC-141298],48.04%,
COc1ccc(-c2ccccc2CNC2Cc3ccccc3C2)cc1S(=O)(=O)NCCN1CCCC1 [TCMDC-132211],56.67%,
CN(C)Cc1ccc2cc(NC(=O)c3ccc(-c4ccc(Cl)cc4)cc3)ccc2n1 [TCMDC-134644],5.45%,
